Values joined by “and” are separate entries in the source; they are usually repeats but may differ in a detail not shown here. Identical values can stand only once. Hit rate of the full screen: of about 5,500 compounds, about 2,000 (36%) were called active. Not shown: some 18% with an inconclusive outcome. Rule as the data show it: active = normalized growth mostly below about 0.91 (no sharp cut-off); inconclusive = no clear call, values can overlap the other calls; inactive = mostly above about 0.92. Some of the results follow. Some compounds were tested as several samples or in several runs, with calls that do not always agree.
Test: chemical genetic growth profiling, strain panel (AID 1159580);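 also: tested at 20 µM; growth read once vehicle control cultures reached saturation at 30 °C; 1 = growth at the plate median or of vehicle wells; lower values mean less growth of the strain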
Conditions: S. cerevisiae deletion strains, growth OD

Measured: normalized growth

CC(C)COCC(CN(Cc1ccccc1)c1ccccc1)N1CCCC1 (stereo not given)
0.587 (active) and 0.983 (inactive): locus YJL095W, strain BCK1, stronger effect = lower value
inactive: locus YAL021C, strain ccr4, stronger effect = lower value 0.962 | locus YAL026C, strain drs2, stronger effect = lower value 1.01 | locus YAL030W, strain snc1, stronger effect = lower value 1.03 | locus YAL040C, strain CLN3, stronger effect = lower value 1.09 | locus YBL061C, strain skt5, stronger effect = lower value 1.04 | locus YBR009C, strain hhf1, stronger effect = lower value 1 | locus YBR023C, strain chs3, stronger effect = lower value 1.02 | locus YBR171W, strain sec66, stronger effect = lower value 1.06 | locus YBR229C, strain ROT2, stronger effect = lower value 0.953 | locus YBR231C, strain swc5, stronger effect = lower value 1.01 | locus YBR279W, strain paf1, stronger effect = lower value 1.04 | locus YCL011C, strain gbp2, stronger effect = lower value 1.02 | locus YCL016C, strain dcc1, stronger effect = lower value 1.02 | locus YCL029C, strain bik1, stronger effect = lower value 0.978 | locus YCL061C, strain MRC1 (second series), stronger effect = lower value 1.01 | locus YCL061C, strain MRC1, stronger effect = lower value 1.02 | locus YCL069W, strain vba3, stronger effect = lower value 1.05 | locus YCR088W, strain abp1, stronger effect = lower value 1.04 | locus YDL005C, strain med2, stronger effect = lower value 1.05 | locus YDL035C, strain GPR1, stronger effect = lower value 0.864 | locus YDL040C, strain nat1, stronger effect = lower value 1.02 | locus YDL101C, strain DUN1, stronger effect = lower value 0.926 | locus YDL134C, strain PPH21, stronger effect = lower value 0.9 | locus YDL185W, strain tfp1, stronger effect = lower value 0.978 | locus YDL192W, strain arf1, stronger effect = lower value 0.977 | locus YDR001C, strain nth1, stronger effect = lower value 1.03 | locus YDR069C, strain doa4, stronger effect = lower value 1.02 | locus YDR101C, strain arx1, stronger effect = lower value 0.929 | locus YDR137W, strain rgp1, stronger effect = lower value 1.1 | locus YDR150W, strain NUM1, stronger effect = lower value 0.965 | locus YDR159W, strain sac3, stronger effect = lower value 1.03 | locus YDR195W, strain ref2 1.07 | locus YDR297W, strain sur2, stronger effect = lower value 1.02 | locus YDR318W, strain mcm21, stronger effect = lower value 0.947 | locus YDR334W, strain swr1, stronger effect = lower value 1.03 | locus YDR335W, strain msn5, stronger effect = lower value 1.06 | locus YDR392W, strain spt3, stronger effect = lower value 0.934 | locus YEL003W, strain gim4, stronger effect = lower value 1.04 | locus YEL037C, strain rad23, stronger effect = lower value 1.03 | locus YEL061C, strain CIN8 (second series), stronger effect = lower value 1.03 | locus YEL061C, strain CIN8, stronger effect = lower value 0.973 | locus YER002W, strain NOP16, stronger effect = lower value 1.02 | locus YER015W, strain faa2, stronger effect = lower value 1.01 | locus YER016W, strain bim1, stronger effect = lower value 1.02 | locus YER110C, stronger effect = lower value 0.96 | locus YER111C, strain swi4, stronger effect = lower value 1.06 | locus YER155C, strain BEM2 (second series), stronger effect = lower value 0.884 | locus YER155C, strain BEM2, stronger effect = lower value 1.02 | locus YER167W, strain BCK2, stronger effect = lower value 0.958 | locus YFR010W, strain ubp6, stronger effect = lower value 0.998 | locus YGL078C, strain dbp3, stronger effect = lower value 0.978 | locus YGL167C, strain pmr1, stronger effect = lower value 1.04 | locus YGL173C, strain kem1, stronger effect = lower value 1.01 | locus YGL227W, strain vid30, stronger effect = lower value 1.03 | locus YGL240W, strain doc1, stronger effect = lower value 0.99 | locus YGL253W, strain hxk2, stronger effect = lower value 1.05 | locus YHR013C, strain ard1, stronger effect = lower value 1.03 | locus YHR027C, strain rpn1, stronger effect = lower value 1 | locus YHR079C, strain IRE1 (second series), stronger effect = lower value 0.972 | locus YHR079C, strain IRE1, stronger effect = lower value 0.998 | locus YHR094C, strain hxt1, stronger effect = lower value 0.987 | locus YHR129C, strain ARP1, stronger effect = lower value 0.949 | locus YHR142W, strain chs7, stronger effect = lower value 1.04 | locus YHR200W, strain rpn10, stronger effect = lower value 0.975 | locus YIL073C, strain SPO22, stronger effect = lower value 1.3 | locus YIL125W, strain kgd1, stronger effect = lower value 0.991 | locus YIR030C, strain dcg1, stronger effect = lower value 0.98 | locus YJL092W, strain hpr5, stronger effect = lower value 1.01 | locus YJL095W, strain BCK1 (second series), stronger effect = lower value 1 | locus YJL115W, strain asf1, stronger effect = lower value 1.04 | locus YJL129C, strain trk1, stronger effect = lower value 1.06 | locus YJL134W, strain LCB3, stronger effect = lower value 0.988 | locus YJL154C, strain vps35, stronger effect = lower value 1.04 | locus YJL164C, strain tpk1, stronger effect = lower value 1.01 | locus YJL166W, strain qcr8, stronger effect = lower value 1.01 | locus YJL168C, strain set2, stronger effect = lower value 0.989 | locus YJL187C, strain SWE1, stronger effect = lower value 1.03 | locus YJR043C, strain POL32, stronger effect = lower value 0.996 | locus YJR066W, strain TOR1, stronger effect = lower value 0.948
active: locus YAL013W, strain DEP1, stronger effect = lower value 0.871 | locus YBR021W, strain FUR4, stronger effect = lower value 0.594 | locus YDL074C, strain BRE1, stronger effect = lower value 0.694 | locus YDR162C, strain NBP2, stronger effect = lower value 0.802 | locus YDR388W, stronger effect = lower value 0.814 | locus YDR502C, strain sam2, stronger effect = lower value 0.914 | locus YGL086W, strain mad1, stronger effect = lower value 0.903 | locus YGL248W, strain PDE1, stronger effect = lower value 0.849 | locus YGR135W, strain pre9, stronger effect = lower value 0.849 | locus YGR229C, strain SMI1, stronger effect = lower value 0.434 | locus YGR252W, strain gcn5, stronger effect = lower value 0.734 | locus YIL066C, strain RNR3, stronger effect = lower value 0.809 | locus YJL187C, strain SWE1 (second series), stronger effect = lower value 0.801
0.786 (active) and 0.987 (inactive): locus YGR078C, strain PAC10, stronger effect = lower value
0.771 (active) and 0.959 (inactive): locus YHR030C, strain SLT2, stronger effect = lower value

— PubChem BioAssay AID1159580 (chemical genetic matrix, 2015)
